From PubChem BioAssay AID1259421 (Broad Institute, 2018) come the findings set out here.

Each structure is given as a SMILES string. Several values for one entry are separate records, joined by “and”; a condition that tells them apart may be missing. Equal entries are not always repeated. The whole screen tested about 6,400 compounds, of which about 610 (9.5%) were called active. Cut-off read from the data, not from the text of the source: active = activity change below about -70%; inconclusive = no clear call, values can overlap the other calls; inactive = above that. The full list was thinned out, with actives kept by preference. More than one record can exist for a structure, and the calls need not agree. *1 amine or outer side, *2 acyl side, *3 side chain or, on linkers, in order; H or OH if unused. Where a SMILES comes first, the peptide text is derived from it. Side-chain parts run from the residue outwards. [ ]: non-standard residue; d: D form. The star is where a group is joined. Ethylenediamine = C(CN[*:2])N[*:1]; Hyp = O=C(O)[C@@H]1C[C@@H](O)CN1; Phg = N[C@H](C(=O)O)c1ccccc1; CO = O=C([*:1])[*:2]; Bn = c1ccc(C*)cc1

A short description of this test: Toxoplasma gondii ME49Luc growth in HeLa cells, luciferase, no IFN-y, primary screen (AID 1259421). Particulars: T. gondii ME49Luc in HeLa, 72 h, stronger effect = lower value, concentration not given here.
`OC[C@H]1O[C@@H](n2cnc3c(NC4CCCC4)ncnc32)[C@H](O)[C@@H]1O`: the activity change, negative = inhibition was 13.5% (inactive).
To `COc1cccc2c1C(=O)c1c(O)c3c(c(O)c1C2=O)C[C@@](O)(C(=O)CO)C[C@@H]3OC1C[C@H](N)[C@H](O)[C@H](C)O1` (some centres not stated) belongs -87.6% (active); to `O[C@H](CNC[C@@H](O)[C@H]1CCc2cc(F)ccc2O1)[C@@H]1CCc2cc(F)ccc2O1`, 9.73% (inactive).
To `Cn1nnc(-c2ccc(-c3ccc(N4C[C@H](CO)OC4=O)cc3F)cn2)n1` belongs 60.5% (inactive); to `COc1cc(-c2coc3cc(OCc4ccccc4)c(OC)c(O)c3c2=O)cc(OCc2ccccc2)c1OC`, -39.8% (inactive).
With `Cc1cnc(Nc2ccc(OCCN3CCCC3)cc2)nc1Nc1cccc(S(=O)(=O)NC(C)(C)C)c1`, the activity change, negative = inhibition is -95.9% (active).
`NCC(=O)Nc1ccc(-n2nc(C(F)(F)F)cc2-c2ccc3c(ccc4ccccc43)c2)cc1`: the activity change, negative = inhibition is -75.5% (active).
Under `C[C@H]1COc2c(C3(N)CC3)c(F)cc3c(=O)c(C(=O)O)cn1c23` stands 14.1% (inactive); under `Nc1nc2c(ncn2[C@@H]2O[C@@H](CO)[C@@H](O)[C@H]2O)c(=O)[nH]1`, -3.02% (inactive).
To `CC(=O)OCC(=O)[C@@]1(O)CCC2C3CCC4=CC(=O)CC[C@]4(C)C3C(=O)C[C@@]21C` (some centres not stated) belongs -24.8% (inactive); to `CC1=CC2C(CC1=O)C(C)=CCC2C(C)C` (configuration not stated), 4.22% (inactive); to `CC(C)(C)Sc1c(CC(C)(C)C(=O)O)n(Cc2ccc(Cl)cc2)c2ccc(OCc3ccc4ccccc4n3)cc12`, 12.6% (inactive).
On to `Nc1ncnc2c1ncn2C1O[C@H](COP(=O)(O)O)[C@@H](O)[C@H]1O` (some centres not stated), for which the activity change, negative = inhibition was 13.1% (inactive).
For `O=C(CCCCCCNC(=O)c1cnc(N(c2ccccc2)c2ccccc2)nc1)NO`, the activity change, negative = inhibition was -10.9% (inactive).
Regarding `CCCCCCCCCCCCC/C=C/[C@@H](O)[C@H](COC1OC(CO)C(OC2OC(CO)C(OC3OC(CO)C(O)C(OC4OC(CO)C(O)C(O)C4O)C3NC(C)=O)C(OC3(C(=O)O)CC(O)C(NC(C)=O)C(C(O)C(O)CO)O3)C2O)C(O)C1O)NC(=O)CCCCCCCCCCCCCCCCC` (some centres not stated), the activity change, negative = inhibition was 8.33% (inactive).
Turning to `CC(=C(CCOP(=O)(O)O)SC(=O)c1ccccc1)N(C=O)Cc1cnc(C)nc1N`, the activity change, negative = inhibition is -0.0808% (inactive).
Under `Cn1ccc2cc(NC(=O)Nc3cccnc3)ccc21` stands 22.9% (inactive) and -13.9% (inactive); under `CC(N)=NCCCC[C@H](N)C(=O)O`, 11.5% (inactive).
With `CCCCCCCCO`, the activity change, negative = inhibition was 2.72% (inactive).
Under `Cn1cc(C[C@@H](N)C(=O)O)c2ccccc21` stands 16% (inactive).
Consider `Cc1cccn2c(=O)c(-c3nn[nH]n3)cnc12`, for which the activity change, negative = inhibition was 0.433% (inactive).
To `CC1(C)C(=O)[C@@H]2C[C@@]3(O)C4=CC(=O)O[C@@H](c5ccoc5)[C@]4(C)CCC3[C@@](C)(C2=O)[C@H]1CC(=O)O` (some centres not stated) belongs 0.589% (inactive).
Under `CC(C)ON([C@@H](C(=O)NO)C(C)C)S(=O)(=O)c1ccc(-c2ccccc2)cc1` stands -87.2% (active); under `Nc1ncnc2nc(-c3ccc(N4CCOCC4)nc3)cc(-c3cccc(Br)c3)c12`, -21.2% (inactive) and -9.62% (inactive); under `C[C@@H](NC(=O)/C(C#N)=C\c1ccc(O)c(O)c1)c1ccccc1`, -3.05% (inactive).
Under `COc1cc(S(C)=O)ccc1-c1nc2ncccc2[nH]1` (configuration not stated) stands -7.2% (inactive) and 19.1% (inactive).
Consider `Cc1cc(-c2ccc(N=Nc3ccc4c(S(=O)(=O)O)cc(S(=O)(=O)O)c(N)c4c3O)c(C)c2)ccc1N=Nc1ccc2c(S(=O)(=O)O)cc(S(=O)(=O)O)c(N)c2c1O`, for which the activity change, negative = inhibition is -45.6% (inactive).
To `Cn1c(C#N)ccc1-c1ccc2c(c1)C(C)(C)OC(=S)N2` belongs -80.3% (active); to `CCCC(O)C(CC)CO` (configuration not stated), 5.56% (inactive).
Under `N[C@@]1(C(=O)O)CC[C@H]2[C@H](C(=O)O)[C@H]21` stands 6.82% (inactive); under `C/C=C/C(=O)N(CC)c1ccccc1C`, 14.6% (inactive) and 5.26% (inactive).
Under `NC(CC(=O)Nc1ccc(Oc2cc(F)c(F)cc2Br)cc1)C(=O)O` (configuration not stated) stands 0.0757% (inactive).
In the case of `COc1ccc(CCO[C@@H]2CCCC[C@H]2N2CC[C@@H](O)C2)cc1OC`, the activity change, negative = inhibition is 23% (inactive).
On to `O=C(O)CC/C=C\CC[C@@H]1[C@@H](N2CCCCC2)[C@@H](O)C[C@@H]1OCc1ccc(-c2ccccc2)cc1`, for which the activity change, negative = inhibition was -4.54% (inactive).
Under `CC1(C)[C@@H](O)CC[C@]2(C)[C@H]3C(=O)C=C4[C@@H]5C[C@@](C)(C(=O)O)CC[C@]5(C)CC[C@@]4(C)[C@]3(C)CC[C@@H]12` stands 6.44% (inactive); under `COC(=O)C[C@H]1C(C)(C)C2(O)OC34CC2C(=O)[C@]1(C)C3CC[C@]1(C)C4=CC(=O)O[C@H]1c1ccoc1` (some centres not stated), -5.47% (inactive).
Under `Oc1cc(O)c2c(c1)O[C@H](c1ccc(O)c(O)c1)[C@H](O)[C@H]2c1c(O)cc(O)c2c1O[C@H](c1ccc(O)c(O)c1)[C@@H](O)C2` stands -71.6% (active); under `COc1cc2c(cc1OC)[C@@H]1C(=O)c3ccc4c(c3O[C@@H]1CO2)C=CC(C)(C)O4`, -20.6% (inactive).
To `CNC(=O)c1c(F)cccc1Nc1nc(Nc2cc3c(cc2OC)CCN3C(=O)CN(C)C)nc2[nH]ccc12` belongs -10.7% (inactive).
With `O=c1c(-c2ccc(O)cc2)coc2c([C@@H]3O[C@H](CO)[C@@H](O)[C@H](O)[C@H]3O)c(O)ccc12`, the activity change, negative = inhibition is -0.619% (inactive).
Under `CC(=O)O[C@]1(C(C)=O)CCC2C3C=C(Cl)C4=CC(=O)[C@@H]5C[C@@H]5[C@]4(C)C3CC[C@@]21C` (some centres not stated) stands 11.3% (inactive); under `O=C(O)CCCc1c[nH]c2ccccc12`, 16.7% (inactive); under `CN1CCN(c2ccc(OC(F)(F)F)c(Nc3ncc4c(n3)-c3c(c(C(N)=O)nn3CCO)CC4)c2)CC1`, -90.8% (active).
Under `N=C(N)c1ccc2cc(OC(=O)c3ccc(N=C(N)N)cc3)ccc2c1` stands 4.69% (inactive).
Under `CC(=O)OCC(=O)[C@@]1(O)[C@@H](C)CC2C3CCC4=CC(=O)C=C[C@]4(C)[C@@]3(F)[C@@H](O)C[C@@]21C` (some centres not stated) stands -12.5% (inactive).
On to `O=C(O)c1ccc(-n2nc(-c3ccccc3O)nc2-c2ccccc2O)cc1`, for which the activity change, negative = inhibition is -30% (inactive).
Under `C=C1/C(=C\C=C2/CCC[C@]3(C)[C@@H]([C@H](C)CCCC(O)(C(F)(F)F)C(F)(F)F)CC[C@@H]23)C[C@@H](O)C[C@@H]1O` stands 7.67% (inactive).
To `Cc1cc(Cn2cnc3c2C[C@@H](C(=O)O)N(C(=O)C(c2ccccc2)c2ccccc2)C3)ccc1N(C)C` belongs 25.4% (inactive); to `O=C(NNc1nc2cc(F)ccc2n2cccc12)c1cnccn1`, -77.3% (active).
To `CC(=O)O[C@]1(C(C)=O)CCC2C3C=C(C)C4=CC(=O)CC[C@]4(C)C3CC[C@@]21C` (some centres not stated) belongs 9.66% (inactive); to `C[C@@]1(c2nc3c(C(N)=O)cccc3[nH]2)CCCN1`, 0.526% (inactive).
`C=CCNC1=C2C[C@@H](C)C[C@H](OC)[C@H](O)[C@@H](C)/C=C(\C)[C@H](OC(N)=O)[C@@H](OC)/C=C\C=C(/C)C(=O)NC(=CC1=O)C2=O`: the activity change, negative = inhibition was -56% (inactive).
Turning to `OCCn1cc(-c2ccc3c(c2)CC/C3=N\O)c(-c2ccncc2)n1`, the activity change, negative = inhibition was -63.9% (inactive) and -44.3% (inactive).
As for `C=COCC(F)(F)F`, the activity change, negative = inhibition is 2.78% (inactive).
Under `CC(=O)NCC(=O)N1[C@@H]2CC[C@H]1c1ccc(Nc3ncc(C(F)(F)F)c(NC4CCC4)n3)cc12` stands -73.8% (active).
Turning to `CCN1/C(=C/C(C)=O)Sc2ccc(OC)cc21`, the activity change, negative = inhibition was 21% (inactive).
Regarding `O=C(/C=C/c1ccccc1)NC(NC(=S)Nc1cccc2cccnc12)C(Cl)(Cl)Cl` (configuration not stated), the activity change, negative = inhibition was 0.586% (inactive).
To `c1ccc2c(c1)CCCc1cc(NCCN3CCOCC3)nnc1-2` belongs 12.2% (inactive); to `Cc1cc(OCCN2CCOCC2)nn1-c1ccc2ccccc2c1`, 13.6% (inactive); to `OC1(c2ccc(Cl)cc2)CCNCC1`, 13.9% (inactive).
Under `NCCCC[C@@H]1NC(=O)[C@@H](Cc2c[nH]c3ccccc23)NC(=O)[C@H](c2ccccc2)NC(=O)[C@@H]2C[C@@H](OC(=O)NCCN)CN2C(=O)[C@H](Cc2ccccc2)NC(=O)[C@H](Cc2ccc(OCc3ccccc3)cc2)NC1=O` (cyclo([Hyp]([CO-Ethylenediamine])[Phg][dW]KY(Bn)F)) stands 9.07% (inactive); under `NC1CCN(c2c(F)cc3c(=O)c(C(=O)O)cn(C4CC4)c3c2Cl)C1` (configuration not stated), -79.3% (active).
To `OCc1c[nH]c2ccccc12` belongs 2.87% (inactive) and 57.8% (inactive); to `C=CC(=O)Nc1ccc(Cl)cc1`, 16.9% (inactive).
As to `CC(CCCCC(=O)Nc1ccc(C(F)(F)F)cc1)NCCc1cnc[nH]1` (configuration not stated), the activity change, negative = inhibition is -0.447% (inactive) and -3.16% (inactive).
Under `Oc1c(I)cc(Cl)c2cccnc12` stands 24.2% (inactive); under `CCN(CC)Cc1ccc2cc(COC(=O)Nc3ccc(C(=O)NO)cc3)ccc2c1`, -81.2% (active).
Regarding `Cl/C(=C/n1cncn1)c1ccc(Cl)cc1Cl`, the activity change, negative = inhibition was -5.43% (inactive).
Under `Cc1cnc(CNC(=O)c2c(=O)c3ccc(N4CCCN(C)CC4)nc3n3c2sc2ccccc23)cn1` stands -82.2% (active); under `CC(=O)c1ccc2c(c1)[C@H](NC(=O)c1ccc(F)c(Cl)c1)[C@H](O)C(C)(C)O2`, -1.26% (inactive); under `Cn1cnc2cc3c(Nc4cccc(Br)c4)ncnc3cc21`, -18.1% (inactive).
To `N[C@@H](CSCCCO)C(=O)O` belongs 9.56% (inactive) and 5.2% (inactive).
To `CS(=O)(=O)CCNCc1ccc(-c2ccc3ncnc(Nc4ccc(OCc5cccc(F)c5)c(Cl)c4)c3c2)o1` belongs -64.5% (inactive) and -82.3% (active).
For the compound `CC(C)OC(=O)OCOP(=O)(CO[C@H](C)Cn1cnc2c(N)ncnc21)OCOC(=O)OC(C)C`, the activity change, negative = inhibition was -84% (active).
Under `CC(NCC(O)CP(=O)(O)CC1CCCCC1)c1ccc(Cl)c(Cl)c1` (configuration not stated) stands -2.11% (inactive); under `CCc1c2c(nc3ccc(OC(=O)N4CCC(N5CCCCC5)CC4)cc13)-c1cc3c(c(=O)n1C2)COC(=O)[C@]3(O)CC`, 8.52% (inactive).
To `CC1(C)[C@@H](O[C@H]2O[C@H](C(=O)O)[C@@H](O)[C@H](O)[C@@H]2O[C@@H]2O[C@H](C(=O)O)[C@@H](O)[C@H](O)[C@H]2O)CC[C@@]2(C)[C@H]3C(=O)C=C4[C@@H]5C[C@@](C)(C(=O)O)CC[C@]5(C)CC[C@@]4(C)[C@]3(C)CC[C@@H]12` belongs 5.63% (inactive); to `CN1CC[C@@H](c2c(O)cc(O)c3c(=O)cc(-c4ccccc4Cl)oc23)[C@@H]1CO`, -78.4% (active).
For `O=C(NS(=O)(=O)c1ccc(Br)s1)c1ccc(Cl)cc1Cl`, the activity change, negative = inhibition is 15.3% (inactive).
Under `O=C(Nc1ccncc1)Nc1ccc(-c2nc(N3CCOCC3)nc(N3C4CCC3COC4)n2)cc1` stands -80% (active); under `Cc1cc(=O)oc2c(C=O)c(O)ccc12`, 16.5% (inactive).
Under `Cc1ccc(C(=O)Nc2cccc(C(F)(F)F)c2)cc1Nc1nc(-c2cccnc2)nc2c1cnn2C` stands -48.8% (inactive).
